# Reference: ChEMBL document CHEMBL5598561, “ASAP - In vitro binding kinetics” (2024)
# Target: Nonstructural protein 3 (Zika virus) (UniProt A0A024AXB9)
# Sequence (A0A024AXB9 as listed by the source): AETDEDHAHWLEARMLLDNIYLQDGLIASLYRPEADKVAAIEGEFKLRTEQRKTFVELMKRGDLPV
smiles,measurement,setting,value
Nc1cc(Cl)cc(C(=O)Nc2ccc3c(c2)CNC3)c1N,pKD,"PRVABC59, Concentration 10.0 uM, Immobilization level 10000.0 pg/mm2, Rmax 26.0 pg/mm2, ka 624754.243 M-1s-1, kd 0.161 1/s",6.59
same,pKD,"PRVABC59, Concentration 10.0 uM, Immobilization level 12000.0 pg/mm2, Rmax 44.0 pg/mm2, ka 261141.936 M-1s-1, kd 1.029 1/s",5.4
same,pKD,"PRVABC59, Concentration 10.0 uM, Immobilization level 13000.0 pg/mm2, Rmax 23.0 pg/mm2, ka 816818.479 M-1s-1, kd 0.326 1/s",6.4
O=C(Nc1ccc2c(c1)CNC2)c1cc(Cl)cc2c1CCC2,pKD,"PRVABC59, Concentration 10.0 uM, Immobilization level 10000.0 pg/mm2, Rmax 25.0 pg/mm2, ka 106816.236 M-1s-1, kd 0.472 1/s",5.36
same,pKD,"PRVABC59, Concentration 10.0 uM, Immobilization level 12000.0 pg/mm2, Rmax 64.0 pg/mm2, ka 30866.003 M-1s-1, kd 0.225 1/s",5.14
same,pKD,"PRVABC59, Concentration 10.0 uM, Immobilization level 13000.0 pg/mm2, Rmax 31.0 pg/mm2, ka 79832.742 M-1s-1, kd 0.384 1/s",5.32
O=C(Nc1ccc2c(c1)CNC2)c1cc(F)cc2[nH]nnc12,pKD,"PRVABC59, Concentration 10.0 uM, Immobilization level 10000.0 pg/mm2, Rmax 22.0 pg/mm2, ka 162374.237 M-1s-1, kd 0.724 1/s",5.35
same,pKD,"PRVABC59, Concentration 10.0 uM, Immobilization level 12000.0 pg/mm2, Rmax 50.0 pg/mm2, ka 32556.979 M-1s-1, kd 0.41 1/s",4.9
same,pKD,"PRVABC59, Concentration 10.0 uM, Immobilization level 13000.0 pg/mm2, Rmax 48.0 pg/mm2, ka 67317.145 M-1s-1, kd 0.674 1/s",5
COCCNC(=O)[C@H](Nc1ccc2c(c1)CNC2)c1cc(Cl)cc(C2CC2)c1,pKD,"PRVABC59, Concentration 10.0 uM, Immobilization level 10000.0 pg/mm2, Rmax 39.0 pg/mm2, ka 617826.514 M-1s-1, kd 0.092 1/s",6.83
same,pKD,"PRVABC59, Concentration 10.0 uM, Immobilization level 12000.0 pg/mm2, Rmax 47.0 pg/mm2, ka 381252.779 M-1s-1, kd 0.077 1/s",6.7
same,pKD,"PRVABC59, Concentration 10.0 uM, Immobilization level 13000.0 pg/mm2, Rmax 46.0 pg/mm2, ka 474021.576 M-1s-1, kd 0.094 1/s",6.7
O=C(Nc1ccc2c(c1)CNC2)c1cc(Br)cc2c1OCO2,pKD,"PRVABC59, Concentration 10.0 uM, Immobilization level 10000.0 pg/mm2, Rmax 23.0 pg/mm2, ka 221801.012 M-1s-1, kd 2.02 1/s",5.04
same,pKD,"PRVABC59, Concentration 10.0 uM, Immobilization level 12000.0 pg/mm2, Rmax 42.0 pg/mm2, ka 116147.62 M-1s-1, kd 1.164 1/s",5
same,pKD,"PRVABC59, Concentration 10.0 uM, Immobilization level 13000.0 pg/mm2, Rmax 30.0 pg/mm2, ka 164731.302 M-1s-1, kd 1.67 1/s",4.99
CCc1nc2c(C(=O)Nc3ccc4c(c3)CNC4)cc(Br)cc2[nH]1,pKD,"PRVABC59, Concentration 10.0 uM, Immobilization level 10000.0 pg/mm2, Rmax 30.0 pg/mm2, ka 310193.647 M-1s-1, kd 0.373 1/s",5.92
same,pKD,"PRVABC59, Concentration 10.0 uM, Immobilization level 12000.0 pg/mm2, Rmax 36.0 pg/mm2, ka 171120.142 M-1s-1, kd 0.256 1/s",5.83
same,pKD,"PRVABC59, Concentration 10.0 uM, Immobilization level 13000.0 pg/mm2, Rmax 31.0 pg/mm2, ka 250565.843 M-1s-1, kd 0.327 1/s",5.88
O=C(Nc1ccc2c(c1)CNC2)c1cccc2[nH]ncc12,pKD,"PRVABC59, Concentration 10.0 uM, Immobilization level 10000.0 pg/mm2, Rmax 19.0 pg/mm2, ka 1068955.381 M-1s-1, kd 0.689 1/s",6.19
same,pKD,"PRVABC59, Concentration 10.0 uM, Immobilization level 12000.0 pg/mm2, Rmax 37.0 pg/mm2, ka 703955.922 M-1s-1, kd 0.285 1/s",6.39
same,pKD,"PRVABC59, Concentration 10.0 uM, Immobilization level 13000.0 pg/mm2, Rmax 29.0 pg/mm2, ka 931164.005 M-1s-1, kd 0.45 1/s",6.32
O=C(Nc1ccc2c(c1)CNC2)c1cc(Br)cc2ccccc12,pKD,"PRVABC59, Concentration 10.0 uM, Immobilization level 10000.0 pg/mm2, Rmax 20.0 pg/mm2, ka 1054680.734 M-1s-1, kd 0.691 1/s",6.18
same,pKD,"PRVABC59, Concentration 10.0 uM, Immobilization level 12000.0 pg/mm2, Rmax 63.0 pg/mm2, ka 507441.603 M-1s-1, kd 0.463 1/s",6.04
same,pKD,"PRVABC59, Concentration 10.0 uM, Immobilization level 13000.0 pg/mm2, Rmax 45.0 pg/mm2, ka 357590.388 M-1s-1, kd 0.673 1/s",5.72
N#C[C@H](Nc1ccc2c(c1)CNC2)c1cc(Cl)cc(C2CC2)c1,pKD,"PRVABC59, Concentration 10.0 uM, Immobilization level 10000.0 pg/mm2, Rmax 28.0 pg/mm2, ka 179746.524 M-1s-1, kd 1.36 1/s",5.12
same,pKD,"PRVABC59, Concentration 10.0 uM, Immobilization level 12000.0 pg/mm2, Rmax 42.0 pg/mm2, ka 91353.604 M-1s-1, kd 0.386 1/s",5.37
same,pKD,"PRVABC59, Concentration 10.0 uM, Immobilization level 13000.0 pg/mm2, Rmax 52.0 pg/mm2, ka 98756.182 M-1s-1, kd 0.944 1/s",5.02
Cc1cc(NC(=O)c2cc(Cl)cc3[nH]ncc23)ccc1N1CCNCC1,pKD,"PRVABC59, Concentration 10.0 uM, Immobilization level 10000.0 pg/mm2, Rmax 68.0 pg/mm2, ka 142841.774 M-1s-1",4.45
same,pKD,"PRVABC59, Concentration 10.0 uM, Immobilization level 12000.0 pg/mm2, Rmax 26.0 pg/mm2, ka 204393.234 M-1s-1, kd 2.532 1/s",4.91
same,pKD,"PRVABC59, Concentration 10.0 uM, Immobilization level 13000.0 pg/mm2, Rmax 38.0 pg/mm2, ka 209487.853 M-1s-1, kd 3.706 1/s",4.75
O=C(Nc1ccc2c(n1)CNC2)c1cc(Cl)cc2[nH]ncc12,pKD,"PRVABC59, Concentration 10.0 uM, Immobilization level 3900.0 pg/mm2, Rmax 29.0 pg/mm2, ka 330423.124 M-1s-1, kd 0.318 1/s",6.02
same,pKD,"PRVABC59, Concentration 10.0 uM, Immobilization level 4900.0 pg/mm2, Rmax 43.0 pg/mm2, ka 188485.066 M-1s-1, kd 0.307 1/s",5.79
same,pKD,"PRVABC59, Concentration 10.0 uM, Immobilization level 5500.0 pg/mm2, Rmax 45.0 pg/mm2, ka 189855.655 M-1s-1, kd 0.314 1/s",5.78
same,pKD,"PRVABC59, Concentration 10.0 uM, Immobilization level 10000.0 pg/mm2, Rmax 55.0 pg/mm2, ka 105317.175 M-1s-1, kd 0.527 1/s",5.3
same,pKD,"PRVABC59, Concentration 10.0 uM, Immobilization level 12000.0 pg/mm2, Rmax 96.0 pg/mm2, ka 37343.204 M-1s-1, kd 0.288 1/s",5.11
same,pKD,"PRVABC59, Concentration 10.0 uM, Immobilization level 13000.0 pg/mm2, Rmax 49.0 pg/mm2, ka 130791.962 M-1s-1, kd 0.347 1/s",5.58
CCc1cc(Cl)cc(C(=O)Nc2ccc3c(c2)CNC3)c1,pKD,"PRVABC59, Concentration 10.0 uM, Immobilization level 10000.0 pg/mm2, Rmax 7.0 pg/mm2, ka 456970.038 M-1s-1, kd 1.322 1/s",5.54
same,pKD,"PRVABC59, Concentration 10.0 uM, Immobilization level 12000.0 pg/mm2, Rmax 55.0 pg/mm2, ka 33985.237 M-1s-1, kd 0.743 1/s",4.66
same,pKD,"PRVABC59, Concentration 10.0 uM, Immobilization level 13000.0 pg/mm2, Rmax 17.0 pg/mm2, ka 179212.289 M-1s-1, kd 1.129 1/s",5.2
CNC(=O)[C@H](Nc1ccc2c(c1)CNC2)c1cc(Cl)cc(C2CC2)c1,pKD,"PRVABC59, Concentration 10.0 uM, Immobilization level 10000.0 pg/mm2, Rmax 21.0 pg/mm2, ka 735105.2 M-1s-1, kd 0.212 1/s",6.54
same,pKD,"PRVABC59, Concentration 10.0 uM, Immobilization level 12000.0 pg/mm2, Rmax 44.0 pg/mm2, ka 423211.762 M-1s-1, kd 0.126 1/s",6.53
same,pKD,"PRVABC59, Concentration 10.0 uM, Immobilization level 13000.0 pg/mm2, Rmax 34.0 pg/mm2, ka 634638.949 M-1s-1, kd 0.171 1/s",6.57
O=C(Nc1ccc2c(c1)[C@H]1CC[C@H]2N1)c1cc(Cl)cc2[nH]ncc12,pKD,"PRVABC59, Concentration 10.0 uM, Immobilization level 3900.0 pg/mm2, Rmax 29.0 pg/mm2, ka 207440.056 M-1s-1, kd 1.881 1/s",5.04
same,pKD,"PRVABC59, Concentration 10.0 uM, Immobilization level 4900.0 pg/mm2, Rmax 21.0 pg/mm2, ka 356637.156 M-1s-1, kd 1.239 1/s",5.46
same,pKD,"PRVABC59, Concentration 10.0 uM, Immobilization level 5500.0 pg/mm2, Rmax 38.0 pg/mm2, ka 209576.876 M-1s-1, kd 1.619 1/s",5.11
same,pKD,"PRVABC59, Concentration 10.0 uM, Immobilization level 10000.0 pg/mm2, Rmax 35.0 pg/mm2, ka 240196.621 M-1s-1, kd 1.957 1/s",5.09
same,pKD,"PRVABC59, Concentration 10.0 uM, Immobilization level 12000.0 pg/mm2, Rmax 27.0 pg/mm2, ka 216801.208 M-1s-1, kd 1.112 1/s",5.29
same,pKD,"PRVABC59, Concentration 10.0 uM, Immobilization level 13000.0 pg/mm2, Rmax 42.0 pg/mm2, ka 287948.566 M-1s-1, kd 1.743 1/s",5.22
O=C(Nc1cc(Cl)cc(C(=O)Nc2ccc3c(c2)CNC3)c1)OCc1ccccc1,pKD,"PRVABC59, Concentration 1.0 uM, Immobilization level 3900.0 pg/mm2, Rmax 38.0 pg/mm2, ka 196121.646 M-1s-1, kd 0.113 1/s",6.24
same,pKD,"PRVABC59, Concentration 1.0 uM, Immobilization level 4900.0 pg/mm2, Rmax 45.0 pg/mm2, ka 144681.299 M-1s-1, kd 0.064 1/s",6.35
same,pKD,"PRVABC59, Concentration 1.0 uM, Immobilization level 4900.0 pg/mm2, Rmax 45.0 pg/mm2, ka 172692.705 M-1s-1, kd 0.081 1/s",6.33
same,pKD,"PRVABC59, Concentration 1.0 uM, Immobilization level 5500.0 pg/mm2, Rmax 49.0 pg/mm2, ka 194075.024 M-1s-1, kd 0.087 1/s",6.35
same,pKD,"PRVABC59, Concentration 1.0 uM, Immobilization level 5500.0 pg/mm2, Rmax 54.0 pg/mm2, ka 112858.156 M-1s-1, kd 0.052 1/s",6.33
same,pKD,"PRVABC59, Concentration 10.0 uM, Immobilization level 3900.0 pg/mm2, Rmax 44.0 pg/mm2, ka 164681.147 M-1s-1, kd 0.126 1/s",6.12
COc1cc(Br)cc(C(=O)Nc2ccc3c(c2)CNC3)c1,pKD,"PRVABC59, Concentration 10.0 uM, Immobilization level 3900.0 pg/mm2, Rmax 30.0 pg/mm2, ka 1022660.121 M-1s-1, kd 0.519 1/s",6.29
same,pKD,"PRVABC59, Concentration 10.0 uM, Immobilization level 4900.0 pg/mm2, Rmax 37.0 pg/mm2, ka 628733.109 M-1s-1, kd 0.436 1/s",6.16
same,pKD,"PRVABC59, Concentration 10.0 uM, Immobilization level 5500.0 pg/mm2, Rmax 32.0 pg/mm2, ka 715576.018 M-1s-1, kd 0.434 1/s",6.22
same,pKD,"PRVABC59, Concentration 10.0 uM, Immobilization level 10000.0 pg/mm2, Rmax 31.0 pg/mm2, ka 878454.345 M-1s-1, kd 0.618 1/s",6.15
same,pKD,"PRVABC59, Concentration 10.0 uM, Immobilization level 12000.0 pg/mm2, Rmax 51.0 pg/mm2, ka 505054.059 M-1s-1, kd 0.503 1/s",6
same,pKD,"PRVABC59, Concentration 10.0 uM, Immobilization level 13000.0 pg/mm2, Rmax 45.0 pg/mm2, ka 775706.649 M-1s-1, kd 0.539 1/s",6.16
